Among the test systems are NCI-H23 lung; NCI-H226 lung; NCI-H322M lung; HOP-62 NSCLC; NCI-H460 lung; HOP-92 NSCLC; A549/ATCC NSCLC; 786-0 renal; COLO 205 colon; DU-145 prostate; K-562 leukemia; MALME-3M melanoma; MDA-MB-231 breast; RXF 393 renal; SF-268 CNS; SF-295 CNS; SF-539 CNS; UACC-257 melanoma; M14 melanoma.
Holding throughout (assay): NCI-60 one-dose screen, 48 h (100 = growth as untreated, 0 = no growth, -100 = all killed)
What all share (settings): 10 µM unless noted

This is part of a sample that, as a whole, favours compounds with a hit. Of some 83,000 tested, about 20% had one in any assay.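 96-well plates, one dose, 48 hours. Percent growth reported; active if below 10.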 Values without a mark were called inactive. Calls of active or inactive are those of the source.

Consider `O=C(Nc1ccccc1OC(=O)c1ccccc1)c1ccccc1`, for which the growth was 70.6% with NCI-H23 lung; 104% in the assay on NCI-H226 lung; 72.3% in the assay with NCI-H322M lung; 85.2% in the assay on HOP-62 NSCLC; 98.1% in the assay with NCI-H460 lung; 89.5% in the assay on HOP-92 NSCLC. For the same compound, the growth in the assay with A549/ATCC NSCLC was 81.3%; with 786-0 renal, 96%; with COLO 205 colon, 108%; in the assay with DU-145 prostate, 112%; in the assay on K-562 leukemia, 25.2%; with MALME-3M melanoma it was 93.9%. Besides, the growth in the assay on MDA-MB-231 breast is 56.1%; in the assay on RXF 393 renal it was 121%; in the assay with SF-268 CNS it was 47.3%; in the assay on SF-295 CNS, 109%; in the assay with SF-539 CNS it was 95.7%; in the assay with UACC-257 melanoma, 63.8%. In addition, the growth in the assay with M14 melanoma is 102%.
On to `C(#Cc1ccccc1C#Cc1ccccn1)c1ccc(OCCCCCCOc2ccc(C#Cc3ccccc3C#Cc3ccccn3)cc2)cc1`, for which the growth with NCI-H23 lung was 57.3%; in the assay on NCI-H226 lung, 67.3%; in the assay with NCI-H322M lung, 67.8%; in the assay with HOP-62 NSCLC, 38.2%; with NCI-H460 lung it was 19.9%; with HOP-92 NSCLC, 9.48% (active). Besides, the growth in the assay on A549/ATCC NSCLC was 25.3%; with 786-0 renal, 29.3%; in the assay on COLO 205 colon, 120%; in the assay on DU-145 prostate it was 76.2%; with K-562 leukemia, 31.6%; with MALME-3M melanoma it was 99.6%. The growth in the assay on MDA-MB-231 breast was 35.3%; in the assay on RXF 393 renal, 45.6%; in the assay on SF-268 CNS, 88.9%; in the assay on SF-295 CNS it was -3.2% (active); in the assay with SF-539 CNS it was 25.4%; with UACC-257 melanoma, 34.2%. Besides, the growth in the assay on M14 melanoma was 23.4%.
Turning to `C=C1CCC2C3(C)COC(c4ccccc4)OC3CCC2(C)C1C/C=C1/C(=O)OCC1OC(C)=O` (configuration not stated), the growth with NCI-H23 lung is 101%; in the assay with NCI-H226 lung it was 59.6%; with NCI-H322M lung it was 97%; with HOP-62 NSCLC, 96.1%; in the assay with NCI-H460 lung, 103%; in the assay with HOP-92 NSCLC it was 100%. Also, the growth in the assay with A549/ATCC NSCLC was 83.9%; in the assay on 786-0 renal, 95.3%; in the assay on COLO 205 colon, 103%; in the assay with DU-145 prostate, 108%; in the assay with K-562 leukemia, 74.2%; in the assay on MALME-3M melanoma, 105%. The growth in the assay on MDA-MB-231 breast was 94.9%; in the assay on RXF 393 renal, 41%; in the assay with SF-268 CNS, 102%; with SF-295 CNS, 100%; in the assay with SF-539 CNS, 105%; in the assay on UACC-257 melanoma, 91.3%. Besides, in the assay on M14 melanoma, the growth was 89.4%.
For the compound `Cc1cc(C(=O)Nc2ccc3cc(CN4CCOCC4)ccc3n2)c(C)n1-c1ccccc1`, the growth in the assay on NCI-H23 lung is 12.7%; in the assay with NCI-H226 lung it was 21.9%; in the assay with NCI-H322M lung, 94.2%; in the assay on HOP-62 NSCLC it was 36%; in the assay on NCI-H460 lung it was 59.3%; in the assay on HOP-92 NSCLC, 51.7%. Besides, the growth in the assay with A549/ATCC NSCLC was 28%; with 786-0 renal, 56.7%; in the assay with COLO 205 colon, 40.5%; with DU-145 prostate, 70.2%; in the assay on K-562 leukemia it was 27%; in the assay with MALME-3M melanoma it was 11.4%. Further, the growth was 70.9% with MDA-MB-231 breast; 96.3% with RXF 393 renal; 77% with SF-268 CNS; 11.7% in the assay with SF-295 CNS; 59.1% with SF-539 CNS; -12.7% (active) in the assay with UACC-257 melanoma. Further, the growth in the assay with M14 melanoma is 13.5%.
For the compound `CCCc1n(Cc2ccc3ccccc3c2)cc[n+]1Cc1ccc2ccccc2c1`, the growth was -28.2% (active) with NCI-H23 lung; 0.228% (active) with NCI-H226 lung; 23.2% with NCI-H322M lung; 5.82% (active) in the assay with HOP-62 NSCLC; 3.26% (active) in the assay on NCI-H460 lung; -38.3% (active) in the assay with HOP-92 NSCLC. The growth in the assay with A549/ATCC NSCLC was 31.6%; with 786-0 renal, 9.55% (active); with COLO 205 colon, -66.9% (active); in the assay with DU-145 prostate, 20.3%; in the assay on K-562 leukemia it was 2.49% (active); with MALME-3M melanoma, -49.6% (active). Also, the growth with MDA-MB-231 breast was -80.1% (active); with RXF 393 renal, -30.4% (active); in the assay on SF-268 CNS it was 7.55% (active); in the assay on SF-295 CNS it was -1.49% (active); in the assay on SF-539 CNS, 1.21% (active); in the assay on UACC-257 melanoma, -33.6% (active). In addition, the growth in the assay on M14 melanoma is -28.4% (active).
With `O=C(Nc1ccc2c(c1)C(=O)c1ccccc1-2)c1ccccc1`, the growth in the assay with NCI-H23 lung is 95%; with NCI-H226 lung, 97.6%; in the assay on NCI-H322M lung, 101%; in the assay with HOP-62 NSCLC it was 44.3%; in the assay on NCI-H460 lung it was 87.4%; in the assay with HOP-92 NSCLC, 82.1%. The growth in the assay with A549/ATCC NSCLC was 100%; in the assay with 786-0 renal it was 52.1%; in the assay with COLO 205 colon, 97.8%; with DU-145 prostate it was 81.9%; with K-562 leukemia it was 81.2%; with MALME-3M melanoma, 90.2%. In addition, the growth with MDA-MB-231 breast is 81.9%; in the assay on RXF 393 renal, 99.2%; in the assay on SF-268 CNS it was 65.2%; with SF-295 CNS, 103%; in the assay with SF-539 CNS, 52.6%; with UACC-257 melanoma it was 111%. Besides, the growth in the assay with M14 melanoma is 88%.
With `CC(C)N(Cc1ccccc1)c1c(Cl)ssc1=O`, the growth in the assay with NCI-H23 lung was 106%; in the assay on NCI-H226 lung it was 101%; in the assay with NCI-H322M lung, 109%; in the assay with HOP-62 NSCLC, 113%; in the assay on NCI-H460 lung, 109%; in the assay on HOP-92 NSCLC it was 82.5%. For the same compound, the growth with A549/ATCC NSCLC is 88.8%; in the assay with 786-0 renal, 102%; with COLO 205 colon, 106%; in the assay with DU-145 prostate it was 94.9%; in the assay on K-562 leukemia, 108%; in the assay with MALME-3M melanoma it was 104%. Besides, the growth with MDA-MB-231 breast is 89.3%; in the assay on RXF 393 renal it was 74.8%; in the assay on SF-268 CNS, 118%; with SF-295 CNS, 108%; in the assay on SF-539 CNS it was 96%; in the assay with UACC-257 melanoma, 94.3%. In addition, the growth with M14 melanoma is 91%.
Take `O=C(CNC(=O)c1cccc2ccccc12)Nc1ccccc1Cc1ccccc1`: the growth with NCI-H23 lung is 52.1% [5 µM]; in the assay on NCI-H226 lung, 72.3% [5 µM]; in the assay with NCI-H322M lung it was 78.4% [5 µM]; with HOP-62 NSCLC, 36.4% [5 µM]; in the assay on NCI-H460 lung it was 17.9% [5 µM]; with HOP-92 NSCLC it was 53.5% [5 µM]. In addition, the growth is 27% [5 µM] with A549/ATCC NSCLC; 45.3% [5 µM] in the assay on 786-0 renal; 29.4% [5 µM] in the assay on COLO 205 colon; 48.4% [5 µM] in the assay with DU-145 prostate; 12.3% [5 µM] in the assay on K-562 leukemia; 46.8% [5 µM] in the assay with MALME-3M melanoma. Further, the growth in the assay with MDA-MB-231 breast is 64.1% [5 µM]; in the assay with RXF 393 renal, 47.2% [5 µM]; in the assay with SF-268 CNS, 48.6% [5 µM]; with SF-295 CNS it was 17.1% [5 µM]; with SF-539 CNS, 26.7% [5 µM]; with UACC-257 melanoma, 25.4% [5 µM]. For the same compound, in the assay on M14 melanoma, the growth is 10.6% [5 µM].
